Experimental data: PubChem BioAssay (NCI)
This is part of a sample that, as a whole, favours compounds with a hit. Of some 79,000 tested, about 15% had one in any assay. No stated cut-off is given here; in the data, active means growth inhibition above about 70%; inactive means the rest.

Tests used:
[1] = NCI Yeast Anticancer Drug Screen. Data for the rad52 strain (AID 147);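 further: 0% = growth of vehicle-treated control cultures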; details: S. cerevisiae rad52 mutant growth inhibition, hits give high values
Method in brief: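 Growth of repair-deficient yeast cells was compared between compound-treated and vehicle-treated cultures to give percent inhibition.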

[2] = NCI Yeast Anticancer Drug Screen. Data for the wt1 strain (AID 149);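 further: 0% = growth of vehicle-treated wt1 cultures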; details: S. cerevisiae wt1 strain (SPY 50644) growth inhibition, hits give high values
Method in brief: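 Vehicle-normalised growth inhibition; strain wt1; compound exposure.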

[3] = NCI Yeast Anticancer Drug Screen. Data for the rad50EPP+ strain (AID 151);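 further: 0% = growth of vehicle-treated control cultures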; details: S. cerevisiae rad50 mutant strain, hits give high values
Method in brief: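 Measured: growth inhibition of rad50EPP+ yeast. Reference: vehicle-treated controls. Screen uses strains with defined genetic alterations in DNA damage repair or cell cycle control.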

[4] = NCI Yeast Anticancer Drug Screen. Data for the mgt1 strain (AID 153); details: S. cerevisiae mgt1 mutant growth inhibition, hits give high values
Method in brief: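 Compounds were applied to mgt1 mutant yeast, and growth was then compared against vehicle-treated control cultures to give percent inhibition.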

[5] = NCI Yeast Anticancer Drug Screen. Data for the rad50 strain (AID 155);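 further: 0% = growth of vehicle-only cultures of the same strain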; details: S. cerevisiae rad50 strain growth inhibition, hits give high values
Method in brief: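 A DNA repair-deficient yeast mutant serves as the test organism; compound-induced growth inhibition is calculated against vehicle-treated cells.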

[6] = NCI Yeast Anticancer Drug Screen. Data for the mec2-1 strain (AID 157); details: S. cerevisiae mec2-1 strain, hits give high values
Method in brief: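 Compounds were applied to mec2-1 yeast cells. Their growth was then compared with that of vehicle-treated cultures to give growth inhibition.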

[7] = NCI Yeast Anticancer Drug Screen. Data for the rad14 strain (AID 159);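 further: 0% = growth of vehicle-treated control cultures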; details: S. cerevisiae rad14 strain growth inhibition, hits give high values
Method in brief: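 Vehicle-treated cultures served as the baseline for growth inhibition of a DNA repair-mutant yeast strain exposed to each compound.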

[8] = NCI Yeast Anticancer Drug Screen. Data for the sgs1 mgt1 strain (AID 161);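 further: 0% = growth of cultures given vehicle only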; details: S. cerevisiae sgs1 mgt1 strain, hits give high values
Method in brief: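 Compounds are added to genetically altered yeast, and growth is compared with cultures given vehicle alone to give percent inhibition.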

[9] = NCI Yeast Anticancer Drug Screen. Data for the CLN2oe strain (AID 163);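 further: 0% = growth of vehicle-only control cultures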; details: S. cerevisiae CLN2oe strain, hits give high values
Method in brief: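 Cells of an engineered yeast line with disturbed cell-cycle regulation are treated with compound. Inhibition of growth is then calculated relative to the vehicle-treated reference.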

[10] = NCI Yeast Anticancer Drug Screen. Data for the cln2 rad14 strain (AID 165);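 further: 0% = growth equal to vehicle treated cultures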; details: S. cerevisiae cln2 rad14 strain, hits give high values
Method in brief: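 Strain: cln2 rad14 yeast, altered in cell cycle control and DNA damage repair. Read-out: growth inhibition vs vehicle.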

[11] = NCI Yeast Anticancer Drug Screen. Data for the bub3 strain (AID 167); details: S. cerevisiae bub3 mutant strain, hits give high values
Method in brief: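 Inhibition values come from growth of compound-treated mutant yeast normalised to vehicle-treated controls.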

[12] = NCI Yeast Anticancer Drug Screen. Data for the wt2 strain (AID 169);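 further: 0% = growth of vehicle-treated yeast cultures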; details: S. cerevisiae wt2 strain growth inhibition, hits give high values
Method in brief: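 Growth of compound-treated yeast is measured and expressed as inhibition relative to vehicle-only controls.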

[13] = NCI Yeast Anticancer Drug Screen. Data for the mlh1 strain (AID 171);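 further: 0% = growth of vehicle-treated control cultures of the same strain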; details: S. cerevisiae mlh1 strain growth inhibition, hits give high values
Method in brief: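 Test agents were incubated with yeast bearing a defined DNA damage repair or cell cycle control alteration; values are growth inhibition normalised to vehicle-treated cultures.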

[14] = NCI Yeast Anticancer Drug Screen. Data for the sgs1 strain (AID 173);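 further: 0% = growth of vehicle-only control cultures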; details: S. cerevisiae sgs1 mutant, hits give high values
Method in brief: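 Strain with an altered DNA repair or cell cycle pathway exposed to compound. Growth then measured. Value = inhibition versus vehicle control.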

[15] = NCI Yeast Anticancer Drug Screen. Data for the mlh1 rad18 strain (AID 175); details: S. cerevisiae mlh1 rad18 strain growth inhibition, hits give high values
Method in brief: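 A repair-deficient yeast strain is exposed to test compound, and growth is scored relative to vehicle-treated controls.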

[16] = NCI Yeast Anticancer Drug Screen. Data for the rad18 strain (AID 177); details: S. cerevisiae rad18 mutant growth inhibition, hits give high values
Method in brief: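 DNA-repair-defective yeast; compound treatment; growth inhibition scored against vehicle.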

[17] = at 5.0 µM (retest, dose inferred, filed as 0.5)
[18] = at 50.0 µM (retest, dose inferred, filed as 5.0)

Measured: growth inhibition

COC(=O)Oc1cc(Cl)c(Cl)cc1Cl
inactive: [1]; at 1.2 µM 0% | [1]; at 3.7 µM 0% | [1]; at 11.0 µM -1% | [1]; at 33.0 µM 4% | [1]; at 100.0 µM 9% | [2]; at 1.2 µM -1% | [2]; at 3.7 µM -2% | [2]; at 11.0 µM -3% | [2]; at 33.0 µM -4% | [2]; at 100.0 µM 0% | [3]; at 1.2 µM -1% | [3]; at 3.7 µM 0% | [3]; at 11.0 µM 7% | [3]; at 33.0 µM 2% | [3]; at 100.0 µM 1% | [4]; at 1.2 µM -1% | [4]; at 3.7 µM 0% | [4]; at 11.0 µM 1% | [4]; at 33.0 µM -3% | [4]; at 100.0 µM 1% | [5]; at 1.2 µM 0% | [5]; at 3.7 µM 0% | [5]; [17] 4% | [5]; at 11.0 µM -1% | [5]; at 33.0 µM 2% | [5]; [18] -5% | [5]; at 50.0 µM 30.8% | [5]; at 100.0 µM 10% | [6]; at 1.2 µM 0% | [6]; at 3.7 µM 4% | [6]; [17] -4% | [6]; at 11.0 µM 3% | [6]; at 33.0 µM 5% | [6]; [18] 23% | [6]; at 50.0 µM 21.4% | [6]; at 100.0 µM 8% | [7]; at 1.2 µM 0% | [7]; at 3.7 µM 0% | [7]; at 11.0 µM 2% | [7]; at 33.0 µM 5% | [7]; at 100.0 µM 9% | [8]; [17] 3% | [8]; [18] 1% | [8]; at 50.0 µM 30.1% | [9]; at 1.2 µM -4% | [9]; at 3.7 µM -3% | [9]; at 11.0 µM -7% | [9]; at 33.0 µM -6% | [9]; at 100.0 µM -4% | [10]; [17] 3% | [10]; [18] 52% | [10]; at 50.0 µM 22.6% | [11]; at 1.2 µM 1% | [11]; at 3.7 µM 3% | [11]; [17] 12% | [11]; at 11.0 µM 1% | [11]; at 33.0 µM 3% | [11]; [18] 4% | [11]; at 50.0 µM 36% | [11]; at 100.0 µM 3% | [12]; at 1.2 µM 0% | [12]; at 3.7 µM -2% | [12]; at 11.0 µM -2% | [12]; at 33.0 µM -2% | [12]; at 100.0 µM -1% | [13]; at 1.2 µM 1% | [13]; at 3.7 µM -2% | [13]; at 11.0 µM -7% | [13]; at 33.0 µM 3% | [13]; at 100.0 µM 13% | [14]; at 1.2 µM 0% | [14]; at 3.7 µM 0% | [14]; at 11.0 µM 1% | [14]; at 33.0 µM 3% | [14]; at 100.0 µM 10% | [15]; [17] 7% | [15]; [18] 19% | [15]; at 50.0 µM 11.8% | [16]; at 1.2 µM 0% | [16]; at 3.7 µM 5% | [16]; at 11.0 µM 6% | [16]; at 33.0 µM 9% | [16]; at 100.0 µM 20%
